The results in this text go back to PubChem BioAssay AID602261 (Sanford-Burnham Center for Chemical Genomics, 2012).

Out of some 360,000 compounds screened, about 2,400 (0.67%) were called active.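 How the source made its calls: active means compounds whose normalised, plate-corrected inhibition of enzyme fluorescence in the single-dose primary screen is 50% or more; inactive means the rest.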 For the sample, actives were picked, then their nearest neighbours and some compounds at random.

The target of this experiment is Fatty acid synthase (Homo sapiens) (UniProt P49327). Nature of the experiment: FAS thioesterase domain inhibitors, primary screen, biochemical, fluorescence intensity, uHTS (AID 602261).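 Further: 0% = DMSO with enzyme and 100% = substrate without enzyme.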 Particulars: recombinant FAS-TE, OMFH fluorogenic substrate, fluorescence endpoint; at 15 µM; stronger effect = higher value.
Chain of Fatty acid synthase (Homo sapiens) (P49327 whole entry, looked up, the tested form may be a part): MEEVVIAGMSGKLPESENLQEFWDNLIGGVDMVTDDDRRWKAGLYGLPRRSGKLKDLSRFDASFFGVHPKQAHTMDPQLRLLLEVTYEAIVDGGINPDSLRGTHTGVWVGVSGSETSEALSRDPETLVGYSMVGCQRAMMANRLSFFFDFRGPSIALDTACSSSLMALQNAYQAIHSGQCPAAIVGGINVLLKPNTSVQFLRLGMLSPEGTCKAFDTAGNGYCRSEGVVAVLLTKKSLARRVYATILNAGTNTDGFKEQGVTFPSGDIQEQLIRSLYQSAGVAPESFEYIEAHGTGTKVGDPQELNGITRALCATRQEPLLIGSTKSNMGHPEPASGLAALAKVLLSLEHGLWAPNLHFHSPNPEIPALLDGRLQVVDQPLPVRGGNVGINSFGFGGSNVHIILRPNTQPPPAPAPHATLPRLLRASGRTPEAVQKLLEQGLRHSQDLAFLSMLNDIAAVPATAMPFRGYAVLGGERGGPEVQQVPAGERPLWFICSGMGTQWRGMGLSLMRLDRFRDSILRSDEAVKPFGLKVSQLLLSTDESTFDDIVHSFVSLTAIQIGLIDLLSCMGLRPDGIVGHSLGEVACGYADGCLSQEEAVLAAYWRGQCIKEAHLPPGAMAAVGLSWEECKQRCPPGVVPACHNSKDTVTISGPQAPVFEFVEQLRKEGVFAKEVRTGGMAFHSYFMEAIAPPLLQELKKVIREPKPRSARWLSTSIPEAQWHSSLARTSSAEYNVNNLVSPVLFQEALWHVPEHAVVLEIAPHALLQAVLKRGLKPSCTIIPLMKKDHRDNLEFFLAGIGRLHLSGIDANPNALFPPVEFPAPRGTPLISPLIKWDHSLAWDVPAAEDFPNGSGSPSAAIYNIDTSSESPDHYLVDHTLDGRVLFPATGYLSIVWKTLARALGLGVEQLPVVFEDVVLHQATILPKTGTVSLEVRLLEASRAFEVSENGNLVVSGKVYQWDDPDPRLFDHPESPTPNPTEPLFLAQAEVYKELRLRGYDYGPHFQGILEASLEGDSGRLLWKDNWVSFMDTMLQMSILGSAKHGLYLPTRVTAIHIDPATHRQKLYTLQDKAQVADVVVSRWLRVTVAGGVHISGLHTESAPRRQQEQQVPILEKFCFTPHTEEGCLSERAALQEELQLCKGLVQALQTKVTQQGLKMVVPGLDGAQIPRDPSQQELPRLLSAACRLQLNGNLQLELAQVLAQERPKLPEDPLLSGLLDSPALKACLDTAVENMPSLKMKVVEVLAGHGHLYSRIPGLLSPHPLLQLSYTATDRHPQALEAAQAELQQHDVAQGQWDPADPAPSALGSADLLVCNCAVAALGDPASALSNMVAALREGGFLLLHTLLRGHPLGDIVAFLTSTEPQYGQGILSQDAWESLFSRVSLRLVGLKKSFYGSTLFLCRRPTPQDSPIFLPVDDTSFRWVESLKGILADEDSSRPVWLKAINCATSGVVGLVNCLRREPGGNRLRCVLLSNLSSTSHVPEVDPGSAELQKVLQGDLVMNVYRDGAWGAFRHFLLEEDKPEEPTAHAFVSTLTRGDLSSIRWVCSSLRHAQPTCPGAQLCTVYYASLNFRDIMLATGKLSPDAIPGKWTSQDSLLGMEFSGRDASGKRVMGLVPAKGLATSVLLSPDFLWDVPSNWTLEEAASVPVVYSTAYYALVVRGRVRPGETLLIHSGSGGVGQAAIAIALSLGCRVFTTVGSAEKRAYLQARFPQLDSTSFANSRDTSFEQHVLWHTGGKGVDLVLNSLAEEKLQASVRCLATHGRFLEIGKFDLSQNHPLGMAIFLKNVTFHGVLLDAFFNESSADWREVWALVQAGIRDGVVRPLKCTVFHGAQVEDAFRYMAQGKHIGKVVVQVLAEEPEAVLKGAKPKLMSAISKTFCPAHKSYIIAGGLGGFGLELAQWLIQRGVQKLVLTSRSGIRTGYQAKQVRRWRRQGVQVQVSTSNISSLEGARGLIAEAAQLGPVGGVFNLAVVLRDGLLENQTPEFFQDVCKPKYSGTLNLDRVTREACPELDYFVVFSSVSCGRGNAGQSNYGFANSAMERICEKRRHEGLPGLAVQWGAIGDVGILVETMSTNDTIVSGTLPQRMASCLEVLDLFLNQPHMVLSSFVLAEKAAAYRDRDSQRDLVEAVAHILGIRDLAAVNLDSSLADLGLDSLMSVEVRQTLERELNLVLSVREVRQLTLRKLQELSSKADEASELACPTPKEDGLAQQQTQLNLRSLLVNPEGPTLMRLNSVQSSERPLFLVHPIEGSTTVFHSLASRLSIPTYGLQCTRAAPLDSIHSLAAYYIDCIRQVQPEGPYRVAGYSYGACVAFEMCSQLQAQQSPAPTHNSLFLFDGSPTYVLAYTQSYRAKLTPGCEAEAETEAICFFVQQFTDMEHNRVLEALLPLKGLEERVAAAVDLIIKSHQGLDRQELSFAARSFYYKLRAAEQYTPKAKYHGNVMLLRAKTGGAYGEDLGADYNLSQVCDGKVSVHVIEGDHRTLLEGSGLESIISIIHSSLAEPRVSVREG
A word on the inhibition: it is the relative decrease from the control value, in per cent. On to `Cc1ccc(NC(=O)N2CCSc3ccccc32)cc1`, for which the inhibition was 3.8% (inactive).
For `Nc1c(-c2cccc(Cl)c2)cnn1-c1cccc([N+](=O)[O-])c1`, the inhibition was 51.8% (active).
For the molecule `COc1ccc(C2CC(c3ccccc3)=NN2C(=O)c2ccc(Cl)c([N+](=O)[O-])c2)cc1` (stereo not given), the inhibition is 65.8% (active).
For the molecule `O=C(/C=C/c1ccc([N+](=O)[O-])cc1)NCCSCc1ccco1`, the inhibition was 9.8% (inactive).
For the molecule `O=C(C[C@H]1C[C@H](C(=O)N2CCOCC2)[C@@]2(CCC3CCCC3)c3[nH]c4ccc(Cl)cc4c3CCN2C1=O)NCc1ccco1`, the inhibition was 88.8% (active).
Regarding `O=C(c1ccc2c(c1)N(Cc1ccc(F)cc1)C(=O)c1ccccc1S2(=O)=O)N1CCN(c2ccccn2)CC1`, the inhibition is 56.9% (active).
For `COCCCNC(=O)CNC(=O)c1nn(-c2ccc(OC)cc2)c(=O)c2ccccc12`, the inhibition is -6.6% (inactive).
In the case of `CCCc1nc2scc(-c3ccc(C)cc3)c2c(=O)n1N`, the inhibition is -1.6% (inactive).
As for `COc1ccc(Br)c(Cn2c(C)c(C(=O)NCc3cccs3)sc2=O)c1`, the inhibition was 19.7% (inactive).
For `COc1ccc(OC)c(S(=O)(=O)N2CCCC(C(=O)N3CCC(C(N)=O)CC3)C2)c1` (stereo not given), the inhibition was -9.7% (inactive).
For `CC1(c2ccc(Cl)cc2)NC(=O)N(CC(=O)c2ccc3c(c2)OCO3)C1=O` (stereo not given), the inhibition was 11.3% (inactive).
Take `CC1CCCCC1NC(=O)C1CCCN1S(=O)(=O)c1cccc2nsnc12` (stereo not given): the inhibition was -4.8% (inactive).
Take `CCN1C(=O)[C@H]2[C@@H](c3ccc(-c4ccc(F)cc4)cc3)N[C@@](Cc3ccccc3)(C(=O)OC)[C@H]2C1=O`: the inhibition is 65.3% (active).
As for `COc1ccccc1CNS(=O)(=O)CC12CCC(CC1=O)C2(C)C` (stereo not given), the figure is 2.9% (inactive); as for `Cc1ccc([C@@H]2CC(=O)[C@@H]3CN(S(=O)(=O)c4ccc(C)cc4)[C@H](c4ccccc4F)C[C@@H]3N2S(=O)(=O)c2ccc(Cl)cc2)cc1`, 12.3% (inactive); as for `O=C(NCc1ccc2c(c1)OCO2)c1cc([N+](=O)[O-])ccc1N1CCOCC1`, 51.7% (active).
For `CCN1C(=O)[C@H]2[C@@H](c3ccc(SC4CCCCC4)c(OC)c3)N[C@@](Cc3ccccc3)(C(=O)OC)[C@H]2C1=O`, the inhibition is 63.1% (active).
To `COc1ccc(CN(C(=O)CSc2nnc(-c3ccc(OC)c(OC)c3)o2)c2ccc(F)cc2)cc1` belongs 45.7% (inactive).
Take `CCOC(=O)[C@H]1[C@H]2COc3ccc(OC)cc3[C@@H]2N2C(=O)c3ccc(F)cc3NC(=O)[C@@]12C`: the inhibition is -4.6% (inactive).
For `CCOC(=O)CSc1nc(C)c(Oc2ccc(Cl)cc2Cl)c(=O)[nH]1`, the inhibition is -5.3% (inactive).
In the case of `Cc1nnc(SCc2ccc(C(=O)c3ccc(Cl)cc3)o2)n1-c1ccccc1`, the inhibition is 2.7% (inactive).
With `CC[C@]12c3[nH]c4ccc(Cl)cc4c3CCN1C(=O)[C@@H](CC(=O)NCCN1CCOCC1)C[C@@H]2C(=O)N1CCN(C(=O)C2CC2)CC1`, the inhibition is -7.3% (inactive).
To `O=C(c1ccc(Cl)c([N+](=O)[O-])c1)N1CCN(c2ccccc2)CC1` belongs 53.6% (active).
With `Cc1cccc(N2C(=O)C3C(c4ccccc4)OC4(C(=O)c5ccccc5C4=O)C3C2=O)c1` (stereo not given), the inhibition was -2.5% (inactive).
Regarding `O=S1(=O)CC(N2CCC(Cc3ccccc3)CC2)CN1Cc1ccccc1` (stereo not given), the inhibition is 6.6% (inactive).
As for `C#CCN(C[C@H]1[C@H](OC(=O)NC2CCCC2)[C@H](OC(=O)NC2CCCC2)C[C@H]2C(=O)N(c3ccccc3)C(=O)[C@@H]12)S(=O)(=O)c1ccc(C)cc1`, the inhibition is 69.1% (active).
For the molecule `Cc1ccc(S(=O)(=O)/N=C(/NC(=S)Nc2c(C)n(C)n(-c3ccccc3)c2=O)c2ccccc2)cc1`, the inhibition was -4.4% (inactive).
For `C=CCSc1nsc(NC(=O)Nc2cccc(C(C)=O)c2)n1`, the inhibition was 3.9% (inactive).
Turning to `CCOc1ccc(Nc2nc(Cl)nc(N3CCN(c4ccc(OC)cc4)CC3)n2)cc1`, the inhibition was 57.9% (active).
In the case of `COc1cc(NC(=O)C2=C(C)OCCS2)c(Cl)cc1C(=O)NCCN1CCN(C)CC1`, the inhibition is -10.2% (inactive).
For the molecule `COc1ccc(S(=O)(=O)N2CCOCC2)cc1NC(=O)c1ccc(OCC(C)C)c(OC)c1`, the inhibition is 27.8% (inactive).
As for `CCCn1cc(S(=O)(=O)c2ccc(C)cc2)c(=O)c2cc(OCC)ccc21`, the figure is 9.4% (inactive); as for `COc1ccc([C@@H]2[C@@H]3C(=O)N(C(C)(C)C)C(=O)[C@@H]3[C@]3(Cc4ccccc4)C(=O)N(c4cccc(Br)c4)C(=O)N23)cc1`, 89.7% (active); as for `C=C(Cl)COC(=O)C1C2C=CC(C2)C1C(=O)O` (stereo not given), -6.6% (inactive).
Take `Cc1c(Cl)c([N+](=O)[O-])nn1Cc1ccc(C(=O)N/N=C\c2cc(Cl)ccc2O)o1`: the inhibition was 36.1% (inactive).
On to `COc1ccccc1C1CCN(C(=S)Nc2ccc(Br)cc2)CC1`, for which the inhibition was 31% (inactive).
As to `O=C(Nc1ccccc1)c1nnsc1S(=O)(=O)c1ccc(Cl)cc1`, the inhibition was 69.7% (active).
For `CCC(C)(C)NC(=O)c1cc([N+](=O)[O-])ccc1N1CCCCC1`, the inhibition was 9.2% (inactive).
With `CCOc1ccc(Br)cc1S(=O)(=O)Nc1cccc(S(=O)(=O)N(CC)CC)c1`, the inhibition was 22.7% (inactive).
`O=C(O)CCS(=O)(=O)c1ccc(-c2ccccc2)cc1`: the inhibition was -1.5% (inactive).
Take `CCN(CC)S(=O)(=O)c1ccc2[nH]c(=O)cc(C(=O)N(C)C3CCS(=O)(=O)C3)c2c1` (stereo not given): the inhibition was 0% (inactive).
On to `Cc1ccccc1-c1nc(CS(=O)(=O)CC(=O)N2CCc3ccccc3C2)c(C)o1`, for which the inhibition is 10% (inactive).
To `O=[N+]([O-])c1cc([N+](=O)[O-])c(Oc2cc(F)cc(F)c2F)cc1NN1CCCCC1` belongs 11.3% (inactive); to `Cc1ccc(C)c(Cn2cnc3c(oc4ccccc43)c2=O)c1`, 16.6% (inactive).
As to `CCN1CCN(c2ccc([N+](=O)[O-])cc2C(=O)c2ccc(Cl)cc2)CC1`, the inhibition was 24.4% (inactive).
For the molecule `COc1ccc(CCCNC(=O)C2Cc3c(-c4cccc(C(N)=O)c4)ccnc3O2)cc1` (stereo not given), the inhibition is 1.7% (inactive).
As for `COc1ccc(C2CC(c3cccc(OC)c3)=NN2c2ccc(S(N)(=O)=O)cc2)cc1` (stereo not given), the inhibition was 18.6% (inactive).
Take `COC(=O)c1c(NC(=O)CN2CCN(S(=O)(=O)c3ccccc3[N+](=O)[O-])CC2)sc2c1CCC(C)C2` (stereo not given): the inhibition is 38.1% (inactive).
As to `Cc1ccc(S(=O)(=O)Nc2ccc3c(c2)C(=O)N([C@H](C)CO)C[C@@H](C)[C@@H](CN(C)C(=O)Nc2cccc4ccccc24)O3)cc1`, the inhibition was -2.7% (inactive).
In the case of `CN1CCOC1c1ccc(C2OCCN2C)cc1` (stereo not given), the inhibition is -6.4% (inactive).
Take `COC(=O)[C@@H](NC(=O)NCc1cccc(OC)c1)C(C)C`: the inhibition was -7.7% (inactive).
As for `O=C(Nc1ccc2ccccc2c1)/C(=C/c1cccc(Br)c1)NC(=O)c1ccco1`, the figure is 52.3% (active); as for `OC(CN1C2=NCCCN2c2ccccc21)c1ccc(Br)cc1` (stereo not given), -4.6% (inactive).
As to `CCCCCCSc1ccc([C@@H]2[C@@H]3C(=O)N(CC)C(=O)[C@@H]3[C@]3(C(=O)OC)CCCCN23)cc1OC`, the inhibition is 23.1% (inactive).
Regarding `COc1ccc([N+](=O)[O-])cc1N(CC(O)Cn1nnc2ccccc21)S(=O)(=O)c1ccc(C)cc1` (stereo not given), the inhibition was 51.1% (active).
For the molecule `CCCCOc1ccc(C(=O)N/C(=C/C=C/c2ccccc2)C(=O)N2CCOCC2)cc1`, the inhibition is 4.3% (inactive).
Regarding `COc1ccc(CNC(=O)CCCn2nc(C)c([N+](=O)[O-])c2C)cc1`, the inhibition is 10.9% (inactive).
For `Cc1ccc(NC(=O)[C@H](Cc2ccccc2)NC(=O)CC[C@H]2O[C@@H](n3ccc(=O)[nH]c3=O)[C@H](O)[C@@H]2O)cc1C`, the inhibition was -9.9% (inactive).
For the molecule `Cc1cccc(N(CC(=O)N2CCCC2)S(C)(=O)=O)c1C`, the inhibition was -4.4% (inactive).
Regarding `COc1cc(/C=C(/NC(=O)c2ccc(Cl)cc2Cl)C(=O)O)cc(OC)c1OC`, the inhibition is 0.9% (inactive).
For `Nc1cc(OC(=O)c2ccccc2Br)nn1S(=O)(=O)c1ccccc1`, the inhibition is 5.4% (inactive).
Regarding `CC(=O)c1ccc(N2CCN(S(=O)(=O)c3ccc4c(c3)CC(=O)N4C)CC2)cc1`, the inhibition is 8.9% (inactive).
In the case of `Cc1cccc(C(=O)N2CCN(S(=O)(=O)N3CCCCC3)CC2)c1`, the inhibition is -2.1% (inactive).
As for `C/C(=N/NC(=O)CC(=O)N/N=C(\C)c1ccc([N+](=O)[O-])cc1)c1ccc([N+](=O)[O-])cc1`, the figure is 36% (inactive).
On to `CCCN1Cc2cccc(C(=O)Nc3ccc(S(=O)(=O)N4CCCCCC4)cc3)c2C1=O`, for which the inhibition is 54.7% (active).
To `Cc1noc(C)c1S(=O)(=O)N(C)C[C@H]1OCCCC[C@@H](C)Oc2ccc(NC(=O)CCCN(C)C)cc2C(=O)N([C@H](C)CO)C[C@@H]1C` belongs -10.2% (inactive).
`Cc1ccc(NC2(C#N)C(=O)Nc3ccccc32)cc1` (stereo not given): the inhibition is -3.6% (inactive).
On to `O=C1OCCN1C(=O)[C@H]1[C@H](c2ccc(F)cc2)C(c2ccccc2)=NN1c1ccc(Br)cc1`, for which the inhibition was 46.2% (inactive).
In the case of `Cc1ccccc1-n1c(SCC(=O)Nc2cccc3ccccc23)nc(O)cc1=O`, the inhibition was -5.5% (inactive).
As to `CC(/C=C/c1ccccc1)=N\NC(=O)C1CC1(C)c1ccccc1` (stereo not given), the inhibition was 20% (inactive).
As for `O=C(CNC(=O)OCc1ccccc1)NC1CCCCNC1=O` (stereo not given), the inhibition was -2.6% (inactive).
Take `O=C(NCc1ccco1)/C(=C/c1cccc([N+](=O)[O-])c1)NC(=O)c1ccco1`: the inhibition was 38.7% (inactive).
In the case of `CCOC1=C2[C@@H](CN(S(=O)(=O)c3ccc(C)cc3)[C@H]2c2ccccc2F)[C@H]2C(=O)N(Cc3ccccc3)C(=O)[C@H]2C1`, the inhibition is 35.8% (inactive).
As for `CCOc1ccc(Br)cc1S(=O)(=O)Nc1ccc(C(=O)OC(C)C(=O)N(C)c2ccccc2)cc1` (stereo not given), the figure is 53.8% (active); as for `O=C(CCC1CCCCC1)Nc1cc(C(F)(F)F)ccc1N1CCOCC1`, 34.3% (inactive).
